Experimental data: PubChem BioAssay (NCI)
About 83,000 compounds went through this panel and 20% of them were active in at least one assay; those are over-represented in the sample as a whole.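 Each cell line was grown in a 96-well plate and treated with one concentration of compound for 48 hours. Values below 10 were considered active.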 Unmarked numbers belong to inactive results. Calls of active or inactive are those of the source.

tested on: MDA-MB-468 breast; test: NCI-60 one-dose screen, 48 h (100 = growth as untreated, 0 = no growth, -100 = all killed); conditions: 10 µM unless noted

Row | Structure (SMILES) | growth
1 | CC(O)c1cccc(/C(N)=N/C(N)=N/c2nc3ccccc3s2)c1 (stereo not given) | 103%
2 | CCN(CC)CCC(CNc1ccnc2cc(Cl)ccc12)c1ccc(Cl)cc1 (stereo not given) | -86.6% (active)
3 | CCN1C(=O)N(CC)C2Nn3c(s/c(=C\c4cccc([N+](=O)[O-])c4)c3=O)=NC21 (stereo not given) | 28.8%
4 | CC(=O)OC[C@]12CC[C@@H]([C@@H](C)c3nnc(-c4ccncc4)o3)[C@@H]1[C@H]1CC[C@@H]3[C@@]4(C)CC[C@H](OC(C)=O)C(C)(C)[C@@H]4CC[C@@]3(C)[C@]1(C)CC2 | 59%
5 | Cc1cc(Nc2ccc(OCc3ccccc3)cc2)nc2cc(O)ccc12 | 6.48% (active)
6 | O=C(Nc1ccc(CN2CCOCC2)cc1)c1ccc(-c2cc(Cl)ccc2Cl)o1 | -56.1% (active)
7 | COc1ncc(-c2ccc3ncnc(Nc4cccc(Cl)c4)c3c2)cc1NS(C)(=O)=O | -43.3% (active)
8 | CCCCn1c(=O)c(C2CNC(=O)c3ccccc3N2)cc2ccccc21 (stereo not given) | 107%
9 | O=C1NC(=O)c2c1c1c3ccccc3ccc1c1[nH]c3ccccc3c21 | 7.32% (active)
10 | COc1ccc(-c2cc(/C=C3\C(=O)Nc4ccc(Cl)cc43)[nH]n2)cc1 | 41.7%
11 | c1ccc(-c2nc3ccccc3s2)cc1 | 96.4%
12 | O=C(CCCCCCCCC(=O)N/N=C\c1ccccc1O)N/N=C\c1ccccc1O | -28.4% (active)
13 | Cc1cccc2c1NC(=O)C2(c1ccc(O)cc1)c1ccc(O)cc1 | -11% (active)
14 | O=C(Nc1cccc(-n2cc(-c3ccncc3)c(-c3ccc(Cl)c(O)c3)n2)c1)c1ccccc1 | 64.1%
15 | CCNc1ncnc2c1cnn2C1CCCO1 (stereo not given) | 102%
16 | CN(C)c1ccc(/C=C\c2ccnc3ccccc23)cc1 | 31.2%
17 | Cc1cc(N2CCN(CC(=O)Nc3ccc4c(ccn4Cc4ccccc4)c3)CC2)nc(N2CCOCC2)n1 | 67%
18 | Cc1cccc(Oc2ccc(Nc3ncnc4ccc(NC(=O)CNCCO)cc34)cc2Cl)c1 | -21.9% (active)
19 | COc1ccc(-c2n/c(=C\c3c(O)[nH]c4ccccc34)cc3c2=Nc2ccccc2-3)cc1 | -48% (active)
20 | CCCCCNCCCCCNc1cc(OC)cc2cccnc12 | 45.3%

Row | Structure (SMILES) | growth
21 | Cc1cc(=O)n2n1-c1ccc(Cl)cc1NC(=O)C2 | 101%
22 | Oc1c(N=Nc2nn[nH]n2)ccc2ccccc12 | 85.3%
23 | NC(=O)c1c(NC(=O)c2ccccn2)sc2c1CCC(=O)C2 | 6.36% (active)
24 | Cn1cc(-c2ccc(-c3cn(C)c4ncccc34)[nH]2)c2cccnc21 | -23.7% (active)
25 | CCc1cc(OC(=O)N2CCC(N3CCCCC3)CC2)ccc1Nc1cc(-c2ccc(-n3cccn3)cc2)[nH]n1 | 84.4%
26 | O=C(Nc1nc2ccccc2[nH]1)C(=O)Nc1nc2ccccc2[nH]1 | 103%
27 | Fc1ccc(/C=C/[C@@H]2C[C@@H](F)CCO2)cc1 | 84%
28 | O=C(NN(C(=O)c1ccccc1)c1cccs1)c1ccccc1 | 103%
29 | Cc1ccc(Nc2nc(-c3cc(O)c(C)c(C)c3O)cs2)cc1 | 44.5%
30 | Cc1ccc(SC2c3ccc(C)cc3Oc3nc(N)c(C#N)c(N)c32)cc1 (stereo not given) | -36.5% (active)
31 | COC(CCCl)c1ccc(Cl)cc1 (stereo not given) | 102%
32 | CCC(c1ccc(OC)cc1)C(CC)c1ccc(O)c(CN2CCCCC2)c1 (stereo not given) | 22.9%
33 | Cn1c(NCCc2ccc(O)c(O)c2)nc2c1c(=O)n(Cc1ccc(Cl)cc1)c(=O)n2C | 19.4%
34 | Clc1ccc(-c2nnc(COc3ccccc3Cl)o2)cc1 | 93.7%
35 | O=C1C[C@H](N2C(=O)c3ccccc3S2(=O)=O)C2CO[C@@H]1O2 | 80.3%
36 | N#CC1=C(c2ccccc2)Nc2c(c(-c3ccc(Cl)cc3)nn2-c2ccccc2)C12C(=O)Nc1ccc(Cl)cc12 (stereo not given) | 70%
37 | CCOC(=O)c1c2c(n3ccc(NC(=O)CCN4CCOCC4)cc13)C(=O)c1ncccc1C2=O | 49.7%
38 | CC[C@@H](C(=O)[C@@H](C)[C@@H](O)[C@H](C)[C@@H]1O[C@@H]([C@@H](CC)C(=O)ONC(=O)c2ccccc2O)CC[C@@H]1C)C1O[C@]2(C=CC(=O)[C@]3(CC[C@@](C)([C@H]4CC[C@](O)(CC)[C@H](C)O4)O3)O2)[C@H](C)C[C@@H]1C (stereo not given in full) | 16.4%
39 | O=C(Nc1ncc(Cc2ccc(Cl)cc2)s1)c1ccc2c(c1)OCCO2 | 47.1%
40 | O=[N+]([O-])c1ccc(Sc2nc(Cl)nc(NC3CCCC3)n2)cc1 | -46.5% [100 µM] (active)
